Here are results for 12 compounds from PubChem BioAssay (Tox21).

Experiment [1] is described as follows: Caspase-3/7 induction in HepG2 cells by small molecules, qHTS assay (AID 1346978). Note: % is set by controls: 0 for no effect and ±100 for the full control effect; nearly all actives have a fitted effect of over 15% in size. Summed up:
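Wild-type HepG2 cells, 2,000/well, settled 5 hr at 37 C and 5% CO2, then compound-treated for 17 hr; caspase-3/7 activity read by luminescent Caspase-Glo 3/7 after 30 min at room temperature.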
(In qHTS, concentration-response curves come from the screen itself.)

Experiment [2] in a line: Caspase-3/7 induction in CHO-K1 cells by small molecules, qHTS cell viability counter screen (AID 1346979). Note: nearly all actives have a fitted effect of over 35% in size. Note: potency is the fitted concentration of half-maximal effect. Summed up: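 CHO-K1 wt, 1,500 cells/well; 5hr pre-incubation 37C/5% CO2; compound pin transfer (DMSO); 16hr exposure; CellTiter-Fluor added, 1hr, fluorescence read.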
Experiment [3] can be described thus: Caspase-3/7 induction in CHO-K1 cells by small molecules, qHTS assay (AID 1346980). Note: % is set by controls: 0 for no effect and ±100 for the full control effect; nearly all actives have a fitted effect of over 15% in size. Summed up:
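Wild-type CHO-K1 cells exposed to compounds for 17hr at 37 C, 5% CO2. Caspase-3/7 activity then measured by Caspase-Glo 3/7 luminescence after 30min at room temperature.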

Experiment [4] is described as follows: Caspase-3/7 induction in HepG2 cells by small molecules, qHTS cell viability counter screen (AID 1346981). Note: nearly all actives have a fitted effect of over 30% in size. Note: potency is the fitted concentration of half-maximal effect. Put shortly:
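HepG2, WT, 2,000 cells/well; 5 hr pre-incubation 37 C/5% CO2; compound pin-transferred from DMSO; 16 hr exposure; CellTiter-Fluor, 1 hr; fluorescence read.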

In experiment [5] the target is Nuclear receptor subfamily 1 group I member 2 (Homo sapiens) (UniProt O75469). The experiment can be described thus: Human pregnane X receptor (PXR) small molecule agonists, qHTS assay (AID 1346982). For activation: % is set by controls: 0 for no effect and ±100 for the full control effect. Note: nearly all actives have a fitted effect of over 35% in size. Note: potency is the fitted concentration of half-maximal effect. Summed up: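 Luciferase signal from ONE-Glo (30 min, room temperature) measured activation of hPXR-driven CYP3A4 reporter expression in PXR-Luc HepG2 cells treated with compounds for 24 hr at 37 C.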

Experiment [6] addresses Cytochrome P450 2C19 (Homo sapiens) (UniProt P33261). The experiment can be described thus: Cytochrome P450 Family 2 Subfamily C Member 19 (CYP2C19) small molecule antagonists: luciferase reporter qHTS assay (AID 1671197). Note: nearly all actives have a fitted effect of over 65% in size. Note: potency is the fitted concentration of half-maximal effect. Put shortly:
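First, compounds are pinned into enzyme-substrate mix and held 10 min at room temperature. Second, NADPH regeneration solution is added and plates incubate 1 h at 37C. Third, detection reagent is added and luminescence read after 20 min.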
On the technique in general: A reporter such as luciferase makes a cellular process visible.

Experiment [7] has as its target Cytochrome P450 2C9 (Homo sapiens) (UniProt P11712). The experiment is described as follows: Cytochrome P450 Family 2 Subfamily C Member 9 (CYP2C9) small molecule antagonists: luciferase reporter qHTS assay (AID 1671198). Note: nearly all actives have a fitted effect of over 50% in size. Note: potency is the fitted concentration of half-maximal effect. Put shortly:
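P450-Glo proluciferin substrate with CYP2C9 enzyme; 10 min RT preincubation, then NADPH regeneration 1 h at 37C; luciferin detection reagent 20 min RT, luminescence in relative luminescence units.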

Experiment [8] deals with Voltage-gated inwardly rectifying potassium channel KCNH2 (Homo sapiens) (UniProt Q12809). The experiment can be described thus: Human Ether-a-go-go-Related Gene (hERG) channel small molecule antagonists: fluorescence cell-based qHTS assay (AID 1671200). Note: nearly all actives have a fitted effect of over 50% in size. Note: potency is the fitted concentration of half-maximal effect. Summed up:
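Read-out: thallium influx as a surrogate for potassium, tracked as fluorescence (480 nm ex/540 nm em) every second for 2 min after Stimulus Buffer addition in dye-loaded hERG-U2OS cells.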
For orientation: The hERG channel carries a current that helps repolarise heart muscle cells.

Experiment [9] addresses Cytochrome P450 3A4 (Homo sapiens) (UniProt P08684). The experiment can be described thus: Cytochrome P450 Family 3 Subfamily A Member 4 (CYP3A4) small molecule antagonists: luciferase reporter qHTS assay (AID 1671201). Note: series mostly up to about 120 µM; % is set by controls: 0 for no effect and ±100 for the full control effect; nearly all actives have a fitted effect of over 50% in size. Put shortly:
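Luminescent readout (RLU) proportional to CYP3A4 activity, from luciferin generated off a proluciferin substrate. Enzyme–substrate mix plus compound 10 min at room temp, NADPH regeneration 1 h, detection reagent 20 min.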

For experiment [10], the target named is Cytochrome P450 2D6 (Homo sapiens) (UniProt P10635). The experiment is described as follows: Cytochrome P450 Family 2 Subfamily D Member 6 (CYP2D6) small molecule antagonists: luciferase reporter qHTS assay (AID 1671196). Note: nearly all actives have a fitted effect of over 50% in size. Note: potency is the fitted concentration of half-maximal effect. Put shortly: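 Read-out is luminescence from luciferin formed by CYP2D6 turnover of a proluciferin substrate, recorded as relative luminescence units. Reactions ran 1 h at room temperature after NADPH regeneration solution was added.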

The target in experiment [11] is Cytochrome P450 1A2 (Homo sapiens) (UniProt P05177). The experiment can be described thus: Cytochrome P450 Family 1 Subfamily A Member 2 (CYP1A2) small molecule antagonists: luciferase reporter qHTS assay (AID 1671199). Note: nearly all actives have a fitted effect of over 50% in size. Note: potency is the fitted concentration of half-maximal effect. Put shortly:
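P450-Glo CYP1A2, 1536-well qHTS: enzyme/proluciferin substrate + cpd (DMSO), 10 min RT; NADPH regen, 1 h RT; detection reagent, 20 min; luminescence, RLU.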

For experiment [12], the target named is Nuclear receptor subfamily 1 group I member 2 (Rattus norvegicus) (UniProt Q9R1A7). The experiment can be described thus: Rat pregnane X receptor (rPXR) activation by small molecules, qHTS assay (AID 1346983). For max activation: % is set by controls: 0 for no effect and ±100 for the full control effect. Note: nearly all actives have a fitted effect of over 20% in size. Note: potency is the fitted concentration of half-maximal effect. Particulars: rPXR luciferase reporter cells, One-Glo luminescence, 24 h; max activation: active compounds read high. Summed up:
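Cell-based rPXR activation assay: rPXR cells, 2,000 per well, rested 5hr at 37 C, then exposed to compounds in DMSO for 24 hr at 37 C. Luciferase activity read by One-Glo luminescence after 30 min at room temperature.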

The target of experiment [13] is Nuclear receptor subfamily 1 group I member 2 (Homo sapiens) (UniProt O75469). The experiment can be described thus: Human pregnane X receptor (PXR) activation by small molecules, qHTS assay (AID 1346985). Note: potency is the fitted concentration of half-maximal effect; nearly all actives have a fitted effect of over 40% in size. Summed up:
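DPX-2 cells (HepG2 co-transfected with a PXR response element and a CYP3A4-promoter luciferase construct) were seeded at 2,000 per well, rested 5 hr at 37C, then exposed to DMSO-dissolved compounds for 24 hr. Activation was read as luciferase luminescence.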

Experiment [14] has the same target. The experiment is described as follows: CYP3A4 induction through human pregnane X receptor (PXR) by small molecules, qHTS assay (AID 1346984). Note: % is set by controls: 0 for no effect and ±100 for the full control effect; nearly all actives have a fitted effect of over 40% in size. Summed up:
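Luminescence readout: luciferase signal after One-Glo (30 min, room temperature), following 3 h at 37C with 3uM final Luciferin-IPA P450 substrate. Cells were DPX-2 (HepG2, PXR/CYP3A4-luc co-transfected) dosed for 24 h.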

A number with no mark means an inactive call. Records with an inconclusive call do not appear. Activity calls are given as the source filed them. Calls come from the whole dose curve; as a rule, active = well fitted curve in the direction sought with a large enough effect in the repeat runs; inconclusive = weak or mixed curves; inactive = no such curve, though single readings can be large; an effect the other way counts as inactive or inconclusive.

Cytochrome P450 2D6 (Homo sapiens), sequence (P10635 whole entry, looked up): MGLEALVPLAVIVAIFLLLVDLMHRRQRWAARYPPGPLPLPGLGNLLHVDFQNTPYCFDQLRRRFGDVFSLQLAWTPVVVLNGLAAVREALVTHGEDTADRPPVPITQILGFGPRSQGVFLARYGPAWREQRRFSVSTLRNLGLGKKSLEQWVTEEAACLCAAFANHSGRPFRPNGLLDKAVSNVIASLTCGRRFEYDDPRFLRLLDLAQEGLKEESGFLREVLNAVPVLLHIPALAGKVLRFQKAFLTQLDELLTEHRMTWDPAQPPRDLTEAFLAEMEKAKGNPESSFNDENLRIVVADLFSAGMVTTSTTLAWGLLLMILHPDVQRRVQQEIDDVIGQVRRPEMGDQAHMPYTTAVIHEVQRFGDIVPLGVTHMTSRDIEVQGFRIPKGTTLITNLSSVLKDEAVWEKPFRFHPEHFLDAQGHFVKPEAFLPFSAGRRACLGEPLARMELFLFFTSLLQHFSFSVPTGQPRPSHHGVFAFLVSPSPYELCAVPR
Nuclear receptor subfamily 1 group I member 2 (Homo sapiens), sequence (O75469 whole entry, looked up): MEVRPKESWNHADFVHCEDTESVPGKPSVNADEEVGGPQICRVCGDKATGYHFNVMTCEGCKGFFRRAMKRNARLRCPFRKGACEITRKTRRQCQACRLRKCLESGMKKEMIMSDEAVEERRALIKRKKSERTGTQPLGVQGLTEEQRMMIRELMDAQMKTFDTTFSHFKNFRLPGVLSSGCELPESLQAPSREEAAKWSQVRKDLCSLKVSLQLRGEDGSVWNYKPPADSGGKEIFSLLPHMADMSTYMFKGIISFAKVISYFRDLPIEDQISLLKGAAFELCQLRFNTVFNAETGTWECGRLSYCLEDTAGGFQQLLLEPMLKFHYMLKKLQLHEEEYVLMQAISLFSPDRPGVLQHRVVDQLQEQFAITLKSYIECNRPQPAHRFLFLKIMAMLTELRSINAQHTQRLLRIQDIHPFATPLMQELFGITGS
Voltage-gated inwardly rectifying potassium channel KCNH2 (Homo sapiens), sequence (Q12809 whole entry, looked up): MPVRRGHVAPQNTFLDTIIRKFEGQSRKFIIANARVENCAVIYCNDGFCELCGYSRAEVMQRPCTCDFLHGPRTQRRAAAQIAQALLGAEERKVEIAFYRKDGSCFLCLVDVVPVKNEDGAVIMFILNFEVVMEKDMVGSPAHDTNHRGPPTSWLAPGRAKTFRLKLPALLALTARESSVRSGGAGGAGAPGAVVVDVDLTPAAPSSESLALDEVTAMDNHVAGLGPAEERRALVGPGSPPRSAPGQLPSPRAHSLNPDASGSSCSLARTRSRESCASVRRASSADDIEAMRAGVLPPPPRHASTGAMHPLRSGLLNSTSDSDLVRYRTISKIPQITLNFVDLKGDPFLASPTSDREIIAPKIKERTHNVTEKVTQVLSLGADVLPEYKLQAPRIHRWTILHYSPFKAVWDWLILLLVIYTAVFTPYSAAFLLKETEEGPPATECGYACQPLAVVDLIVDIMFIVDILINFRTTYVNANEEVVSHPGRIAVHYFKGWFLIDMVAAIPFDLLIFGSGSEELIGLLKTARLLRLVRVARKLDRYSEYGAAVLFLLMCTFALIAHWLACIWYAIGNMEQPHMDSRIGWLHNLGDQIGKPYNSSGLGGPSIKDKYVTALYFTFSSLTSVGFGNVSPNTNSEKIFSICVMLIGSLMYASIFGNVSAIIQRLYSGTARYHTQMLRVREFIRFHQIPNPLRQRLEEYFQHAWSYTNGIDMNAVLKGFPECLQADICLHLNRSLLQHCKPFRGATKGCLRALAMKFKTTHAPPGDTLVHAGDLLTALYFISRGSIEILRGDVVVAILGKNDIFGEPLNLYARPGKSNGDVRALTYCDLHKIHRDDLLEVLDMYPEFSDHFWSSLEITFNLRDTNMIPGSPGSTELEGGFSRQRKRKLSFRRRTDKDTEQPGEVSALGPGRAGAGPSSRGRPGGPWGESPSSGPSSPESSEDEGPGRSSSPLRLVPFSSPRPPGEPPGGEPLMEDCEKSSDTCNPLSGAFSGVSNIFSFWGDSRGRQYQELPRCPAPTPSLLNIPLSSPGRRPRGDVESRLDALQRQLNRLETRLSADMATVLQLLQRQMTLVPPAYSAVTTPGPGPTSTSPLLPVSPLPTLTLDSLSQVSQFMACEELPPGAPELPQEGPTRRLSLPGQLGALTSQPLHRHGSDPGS
Cytochrome P450 2C19 (Homo sapiens), sequence (P33261 whole entry, looked up): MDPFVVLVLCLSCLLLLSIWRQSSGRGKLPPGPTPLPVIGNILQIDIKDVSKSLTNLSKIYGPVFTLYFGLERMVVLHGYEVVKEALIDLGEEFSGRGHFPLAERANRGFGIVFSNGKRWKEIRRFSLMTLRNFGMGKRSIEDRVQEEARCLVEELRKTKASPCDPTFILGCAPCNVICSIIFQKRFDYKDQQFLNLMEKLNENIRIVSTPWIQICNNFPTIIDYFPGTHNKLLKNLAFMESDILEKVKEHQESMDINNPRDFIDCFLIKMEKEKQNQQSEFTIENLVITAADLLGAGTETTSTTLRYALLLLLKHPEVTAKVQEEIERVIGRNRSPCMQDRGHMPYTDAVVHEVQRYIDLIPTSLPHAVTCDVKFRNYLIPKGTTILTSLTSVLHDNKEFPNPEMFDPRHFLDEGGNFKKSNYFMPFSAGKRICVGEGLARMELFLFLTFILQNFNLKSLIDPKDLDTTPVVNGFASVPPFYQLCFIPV
Nuclear receptor subfamily 1 group I member 2 (Rattus norvegicus), sequence (Q9R1A7 whole entry, looked up): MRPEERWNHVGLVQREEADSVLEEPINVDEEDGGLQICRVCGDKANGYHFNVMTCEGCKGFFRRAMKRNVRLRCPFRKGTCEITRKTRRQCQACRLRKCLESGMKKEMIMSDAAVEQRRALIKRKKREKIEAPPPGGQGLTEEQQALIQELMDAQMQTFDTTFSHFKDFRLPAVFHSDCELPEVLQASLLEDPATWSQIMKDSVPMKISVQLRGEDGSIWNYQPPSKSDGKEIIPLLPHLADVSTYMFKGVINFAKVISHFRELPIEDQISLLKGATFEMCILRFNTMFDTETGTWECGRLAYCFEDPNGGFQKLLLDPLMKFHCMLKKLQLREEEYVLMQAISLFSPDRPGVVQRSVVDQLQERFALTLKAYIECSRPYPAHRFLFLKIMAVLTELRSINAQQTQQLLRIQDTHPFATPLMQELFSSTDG
Cytochrome P450 3A4 (Homo sapiens), sequence (P08684 whole entry, looked up): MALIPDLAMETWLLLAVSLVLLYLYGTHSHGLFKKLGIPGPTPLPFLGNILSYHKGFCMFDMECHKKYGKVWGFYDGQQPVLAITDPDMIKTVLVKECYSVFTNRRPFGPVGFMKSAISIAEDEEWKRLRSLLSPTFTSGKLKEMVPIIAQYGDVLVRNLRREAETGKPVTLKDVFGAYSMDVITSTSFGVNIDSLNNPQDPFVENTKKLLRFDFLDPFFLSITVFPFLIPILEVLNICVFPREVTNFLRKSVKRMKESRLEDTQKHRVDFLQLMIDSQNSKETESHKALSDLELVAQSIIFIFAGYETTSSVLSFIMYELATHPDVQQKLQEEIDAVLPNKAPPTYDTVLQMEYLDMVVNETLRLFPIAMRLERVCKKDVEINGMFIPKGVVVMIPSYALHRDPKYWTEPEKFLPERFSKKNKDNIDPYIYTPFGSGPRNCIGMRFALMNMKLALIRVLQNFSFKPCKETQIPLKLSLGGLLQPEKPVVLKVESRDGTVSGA
Cytochrome P450 2C9 (Homo sapiens), sequence (P11712 whole entry, looked up): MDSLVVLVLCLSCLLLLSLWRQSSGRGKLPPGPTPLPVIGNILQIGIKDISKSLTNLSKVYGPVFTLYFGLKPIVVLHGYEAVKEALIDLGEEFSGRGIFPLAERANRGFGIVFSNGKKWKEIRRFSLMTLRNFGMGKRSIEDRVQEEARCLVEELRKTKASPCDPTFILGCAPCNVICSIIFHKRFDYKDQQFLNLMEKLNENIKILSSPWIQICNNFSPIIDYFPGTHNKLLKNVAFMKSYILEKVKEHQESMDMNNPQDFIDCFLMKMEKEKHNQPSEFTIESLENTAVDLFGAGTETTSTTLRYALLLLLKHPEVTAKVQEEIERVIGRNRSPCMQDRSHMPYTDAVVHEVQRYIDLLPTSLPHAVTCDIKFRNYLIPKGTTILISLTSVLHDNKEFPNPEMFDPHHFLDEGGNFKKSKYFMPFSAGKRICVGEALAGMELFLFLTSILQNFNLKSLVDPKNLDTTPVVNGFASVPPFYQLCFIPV
Cytochrome P450 1A2 (Homo sapiens), sequence (P05177 whole entry, looked up): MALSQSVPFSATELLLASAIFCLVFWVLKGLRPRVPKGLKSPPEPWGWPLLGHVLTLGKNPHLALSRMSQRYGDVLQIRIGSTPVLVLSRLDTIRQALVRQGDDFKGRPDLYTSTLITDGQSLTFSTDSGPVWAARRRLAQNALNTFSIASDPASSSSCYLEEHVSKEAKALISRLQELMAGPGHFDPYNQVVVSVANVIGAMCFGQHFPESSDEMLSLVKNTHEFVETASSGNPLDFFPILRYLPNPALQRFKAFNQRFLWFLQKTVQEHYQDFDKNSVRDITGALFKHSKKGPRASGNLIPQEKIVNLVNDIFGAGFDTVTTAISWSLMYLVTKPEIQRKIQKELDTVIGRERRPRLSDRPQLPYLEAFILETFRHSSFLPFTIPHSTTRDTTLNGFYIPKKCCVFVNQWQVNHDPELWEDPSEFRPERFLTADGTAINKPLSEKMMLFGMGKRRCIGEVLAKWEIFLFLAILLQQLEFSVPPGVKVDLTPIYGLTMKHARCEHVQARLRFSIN

As for `CCCCCCCCCCCCN1CCCCCC1=O`, the Potency result in experiment [1], in experiment [2], in experiment [3], in experiment [4], in experiment [6] and in [8] was “inactive” throughout. The Potency result in [9] was “inactive”. Also, the figures for the Potency in experiment [5] and in experiment [7] were 21.7 µM (active) and 31.7 µM (active), respectively.
`Clc1ccc(Cn2c(CN3CCCC3)nc3ccccc32)cc1`: the Potency entry in experiment [1] and in [3] was “inactive” throughout. The Potency in [10] was 1.74 µM (active); in [7], 15.5 µM (active); in experiment [11], 18.2 µM (active); in experiment [8], 1.34 µM (active).
As for `CCOC(=O)NCCOc1ccc(Oc2ccccc2)cc1`, the Potency result in experiment [1] and in [9] was “inactive” each time. The Potency is 21.7 µM (active) in experiment [5]; 6.33 µM (active) in experiment [6]; 20 µM (active) in experiment [7]; 11.2 µM (active) in [11]; 43.6 µM (active) in experiment [8].
As to `COc1cc(C(=O)OCCCN2CCCN(CCCOC(=O)c3cc(OC)c(OC)c(OC)c3)CC2)cc(OC)c1OC`, the Potency entry in experiment [1], in experiment [3] and in [11] was “inactive” each time. In addition, the Potency in [2] was 23.7 µM (active); in experiment [4] it was 26.6 µM (active); in experiment [5] it was 29.8 µM (active); in [8] it was 6.01 µM (active).
As to `CN(C)CCOC(c1ccccc1)c1ccc(Br)cc1` (configuration not stated), the Potency entry in experiment [1], in [2], in [3], in experiment [5] and in experiment [9] was “inactive” in each case. Further, the Potency in experiment [11] was 17.4 µM (active).
For the compound `O=C1[C@H]2CCCC[C@H]2C(=O)N1CCCCN1CCN(c2nsc3ccccc23)CC1`, the Potency entry in experiment [1], in experiment [4], in experiment [6], in experiment [7] and in [11] was “inactive” each time. Further, the Potency was 5.31 µM (active) in [5], 12.6 µM (active) in experiment [13] and 8.49 µM (active) in experiment [8]. Moreover, the max activation in experiment [12] is 2.09%.
On to `COc1cc2c(cc1OC)C(C(C(=O)N(CCc1ccc(OC)c(OC)c1OC)CCc1ccc(OC)c(OC)c1OC)c1ccccc1)=NCC2` (configuration not stated), for which the Potency result in [1], in experiment [14] and in experiment [11] was “inactive” each time. In addition, the Potency in experiment [2] is 26.6 µM (active); in experiment [4], 26.6 µM (active); in [5], 2.66 µM (active); in experiment [12], 2.51 µM (active); in experiment [13] it was 7.94 µM (active); in experiment [6], 12.3 µM (active). Further, the Potency in experiment [7] was 11 µM (active).
Take `CN1CCC(N(Cc2cccs2)c2ccccc2)CC1`: the Potency entry in experiment [1], in experiment [3], in experiment [7], in experiment [11] and in [9] was “inactive” each time. The Potency was 0.436 µM (active) in [10] and 2.68 µM (active) in experiment [8].
For the compound `CC(C)C[C@H]1C(=O)N2CCC[C@H]2[C@]2(O)O[C@](NC(=O)[C@@H]3C=C4c5cccc6[nH]c(Br)c(c56)C[C@H]4N(C)C3)(C(C)C)C(=O)N12`, the Potency result in experiment [1], in experiment [3], in experiment [14], in [11] and in experiment [8] was “inactive” in each case. The Potency in experiment [4] was 16.4 µM (active); in experiment [6], 21.4 µM (active). Also, the max activation in experiment [12] is 0.513%.
On to `CCN(CC)CCOC(=O)C(Cc1cccc2ccccc12)CC1CCCO1` (configuration not stated), for which the Potency result in experiment [1], in [2], in [3], in experiment [4] and in [7] was “inactive” throughout. The max activation in [12] is 10.4%. The Potency in experiment [10] is 2.75 µM (active).
Consider `O=C(Nc1ccc(S(=O)(=O)N2CCOCC2)cc1)c1cc(Cl)ccc1NS(=O)(=O)c1ccc(Cl)s1`, for which the Potency entry in experiment [1], in experiment [4], in [10], in [11] and in experiment [8] was “inactive” in each case. Further, the Potency is 38.9 µM (active) in experiment [6] and 0.0436 µM (active) in [7].
Turning to `CCN(CC)CCOC(=O)C(c1ccccc1)C1CCCCC1` (configuration not stated), the Potency result in experiment [1], in experiment [3], in experiment [14] and in [7] was “inactive” in each case. For the same compound, the max activation in experiment [12] is 1.58%. The Potency in experiment [13] was 25.1 µM (active); in experiment [10], 1.1 µM (active); in experiment [11], 3.63 µM (active); in experiment [8], 6.01 µM (active).
